According to PubChem BioAssay (NCATS):
Records with an inconclusive call do not appear. Where a call stands in place of a potency, no number is given. Calls of active or inactive are those of the source. Calls come from the whole dose curve; as a rule, active = well fitted curve in the direction sought with a large enough effect; inconclusive = small, poorly fitted or top-dose-only effect, or another doubt; inactive = no such curve, though single readings can be large; an effect the other way counts as inactive or inconclusive.

Legend:
[1] = NS1 protein of Zika virus - qHTS assay to identify small molecule inhibitors in human HEK 293 cells (AID 1347053); note: nearly all actives have a fitted effect of over 55% in size
Method in brief: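 TR-FRET signal from two anti-ZIKV NS1 antibodies quantified NS1 in HEK 293 cells 24 h after MR766 infection at MOI = 0.5; compounds were added 1 h before virus. Uninfected cells and infected cells defined the NS1 normalization range.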

[2] = qHTS of pediatric cancer cell lines to identify multiple opportunities for drug repurposing: Primary screen for TC32 cells (AID 1347089); note: nearly all actives have a fitted effect of over 60% in size
Method in brief: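 TC32 cells, 500-1,000/well in growth medium, compound-treated 48 h at 37 °C; viability from CellTiter-Glo luminescence. Primary screen: MIPE 11-point (0.78 nM–46 µM final), NPC 8-point (0.59 nM–46 µM final); confirmatory at 11-point dilutions.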

[3] = qHTS of pediatric cancer cell lines to identify multiple opportunities for drug repurposing: Primary screen for DAOY cells (AID 1347090); note: nearly all actives have a fitted effect of over 55% in size
Method in brief: (§1)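 Viability measured as metabolically active cells via CellTiter-Glo luminescence following 48 hours of compound exposure, 11-point dilutions in confirmatory testing. 500-1,000 cells/well plated 5 hours before dosing; controls were DMSO and 2.3 µM bortezomib.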

[4] = qHTS of pediatric cancer cell lines to identify multiple opportunities for drug repurposing: Primary screen for SJ-GBM2 cells (AID 1347091)
Method in brief: as §1
Potency is the fitted concentration of half-maximal effect.

Row | SMILES | Potency [1] | Potency [2] | Potency [3] | Potency [4]
1 | c1ccc(-c2nn3c(c2-c2ccnc4cc(OCCN5CCOCC5)ccc24)CCC3)nc1 | inactive | inactive | – | –
2 | CNCc1ccc(-c2[nH]c3cc(F)cc4c3c2CCNC4=O)cc1 | inactive | inactive | – | –
3 | Cc1cnc(Nc2ccc(OCCN3CCCC3)cc2)nc1Nc1cccc(S(=O)(=O)NC(C)(C)C)c1 | inactive | inactive | inactive | inactive
4 | Cc1ccc(NC(=O)c2cccc(C(C)(C)C#N)c2)cc1Nc1ccc2ncn(C)c(=O)c2c1 | inactive | inactive | – | –
5 | OCCn1cc(-c2cnc3nnn(Cc4ccc5ncccc5c4)c3n2)cn1 | inactive | inactive | – | –
6 | Nc1nccc(-c2ccc3noc(-c4ccc(Cl)cc4)c3c2)n1 | inactive | inactive | – | –
7 | CC(C)(C)OC(=O)CN(Cc1ccc(Cl)cc1)Cc1ccc([N+](=O)[O-])s1 | inactive | inactive | inactive | inactive
8 | NC(=O)c1ccc(I)c([N+](=O)[O-])c1 | inactive | inactive | – | inactive
9 | CCCS(=O)(=O)Nc1ccc(F)c(C(=O)c2c[nH]c3ncc(-c4ccc(Cl)cc4)cc23)c1F | inactive | inactive | 18.7 µM (active) | 18.7 µM (active)
10 | NC(=O)c1ccc(-c2nc(-c3ccc4c(c3)OCCO4)c(-c3ccccn3)[nH]2)cc1 | inactive | inactive | inactive | inactive
11 | Cc1cc(C=c2sc3nc4ccccc4n3c2=O)c(C)n1-c1ccccc1 | inactive | inactive | inactive | inactive
12 | O=C(NOC[C@H](O)CO)c1ccc(F)c(F)c1Nc1ccc(I)cc1F | inactive | inactive | 18.7 µM (active) | inactive
13 | CCn1c(-c2nonc2N)nc2cnc(Oc3cccc(NC(=O)c4ccc(OCCN5CCOCC5)cc4)c3)cc21 | 14.8 µM (active) | inactive | – | 0.235 µM (active)
14 | CC1(C)SCCN(S(=O)(=O)c2ccc(OCC#CCO)cc2)[C@@H]1C(=O)NO | inactive | inactive | – | inactive
15 | Cn1c(=O)c(F)c(Nc2ccc(I)cc2F)c2c(=O)n(C[C@@H](O)CO)cnc21 | inactive | inactive | – | inactive
16 | CN(C(=O)c1ccc(F)cc1C(F)(F)F)C1CCN(c2nnc(-c3ccnn3C)c3ccccc23)CC1 | inactive | inactive | – | inactive
17 | OCCC#Cc1nc(-c2ccc(F)cc2)c(-c2ccncc2)n1CCCc1ccccc1 | inactive | inactive | – | 23.5 µM (active)
18 | CS(=O)(=O)Oc1ccc2c(NC(N)=O)c(C(=O)c3ccc(Cl)cc3Cl)oc2c1 | inactive | inactive | 14.8 µM (active) | 3.32 µM (active)
19 | Cc1cc([C@@H](C)Nc2ccccc2C(=O)O)c2nc(N3CCOCC3)cc(=O)n2c1 | inactive | 12 µM (active) | 0.679 µM (active) | 13.6 µM (active)
20 | CS(=O)(=O)c1ccc(C(=O)Nc2ccc(Cl)c(-c3ccccn3)c2)c(Cl)c1 | inactive | inactive | inactive | inactive
21 | COc1ccc(CCN2CCN(CCCc3ccccc3)CC2)cc1OC | inactive | inactive | inactive | inactive
